In the library only some 3.1% were active in any assay of this set; here they are far more common.
KLK7 zymogen act = proKLK7 zymogen activators, primary screen, biochemical, fluorescence intensity | hit rate 0.9% among 370,000 | purified proKLK7, EDANS-DABCYL substrate fluorescence; 100% is mature enzyme control, 0% vehicle | activation, % at 7 µM | Kallikrein-7 (Homo sapiens), P49862;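 active = activation above the mean of all tested compounds plus 3 SD, computed per campaign excluding outliers beyond control limits, cut at about 13% in these data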
Target sequence (P49862 whole entry, looked up): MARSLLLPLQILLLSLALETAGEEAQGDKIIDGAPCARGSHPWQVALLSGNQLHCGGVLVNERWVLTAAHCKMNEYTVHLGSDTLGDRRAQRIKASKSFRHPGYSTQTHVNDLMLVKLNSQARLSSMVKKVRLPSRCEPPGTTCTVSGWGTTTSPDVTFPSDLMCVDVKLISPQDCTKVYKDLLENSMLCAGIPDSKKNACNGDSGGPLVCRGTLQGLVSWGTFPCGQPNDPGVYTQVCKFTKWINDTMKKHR
UHRF1 MBD2 ctr = UHRF1 methylated DNA binding inhibitors, primary screen, counter-screen for MBD2 inhibitor project, biochemical, TR-FRET, human UHRF1, single concentration | E3 ubiquitin-protein ligase UHRF1 (Homo sapiens), Q96T88 | UHRF1 binding to methylated oligo | inhibition, % at 4.4 µM | hit rate 0.75% among 370,000; in the data active = inhibition above about 21%;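 also: UHRF1 SRA domain binding a hemimethylated CpG hairpin DNA probe; 0% = median of test compound wells and 100% = reference inhibitor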
Neddylation inh = inhibitors of cullin neddylation, primary screen, biochemical, TR-FRET, uHTS, NAE and Ubc12 | hit rate 0.58% among 360,000 | calls only at 25 µM | AID 651699, 2012 | NEDD8-conjugating enzyme Ubc12 (Homo sapiens) + NEDD8-activating enzyme E1 regulatory …; in the data active = inhibition above about 36%
MBD2 DNA inh = inhibitors of MBD2 binding to methylated DNA, primary screen, biochemical, TR-FRET, DNA-binding domain, human | AID 686964, 2013 | MBD2 binding to methylated oligonucleotide | hit rate 0.31% among 370,000 | inhibition, % at 4.4 µM | Methyl-CpG-binding domain protein 2 (Homo sapiens), Q9UBB5; in the data active = inhibition above about 13%
Rin1-Abl PPI inh = inhibitors of Rin1-Abl protein binding, primary screen, biochemical, TR-FRET. Tyrosine-protein kinase ABL1 (Homo sapiens) + Ras and Rab interactor 1 (Homo sapiens), …. inhibition, % at 7.35 µM. hit rate 0.4% among 360,000. AID 588664, 2011; in the data active = inhibition above about 5%, passing the limit was not always enough
LEDGF integ inh = blockers of LEDGF/p75-dependent integrase strand transfer – biochemical, TR-FRET, high throughput, primary screen; hit rate 0.64% among 370,000; inhibition, % at 3.7 µM; TR-FRET IN-LEDGF/p75 DNA integration, Eu/Cy5; HIV-1 integrase (with human LEDGF/p75);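 active = inhibition above the screen-wide mean plus 3 SD, cut at about 13% in these data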;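 also: signal is the Cy5 over europium emission ratio at 671 and 618 nm; 0% = plate median of compound wells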
Neddyl conf = blockade of NEDD8 conjugation to cullin – biochemical, TR-FRET, single concentration, confirmation | shares compounds with Neddylation inh | hit rate 13% among 1,800 | AID 652217, 2013 | calls only at 25 µM | TR-FRET cullin neddylation biochemical assay; in the data active = inhibition above about 40%;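 also: neddylation substrate is the cullin 1 ring ligase complex with SKP2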
* = called active by the depositor; i = inactive; / = no result given; + = active, no number.

SMILES	KLK7 zymogen act	UHRF1 MBD2 ctr	Neddylation inh	MBD2 DNA inh	Rin1-Abl PPI inh	LEDGF integ inh	Neddyl conf
CC(CNS(=O)(=O)c1ccc2c(c1)CC(=O)N2C)c1ccccc1 (stereo not drawn)	0	2	i	3	0	-1	/
COCCNc1c2c(c(C#N)c3nc4ccccc4n13)CCCC2	5	-3	+	-6	-6	-6	+
COc1ccccc1C=NNC(=O)c1ccncc1	1	-4	i	-2	2	-4	/
O=C(Nc1cccc(S(=O)(=O)N2CCCCC2)c1)c1ccc2ccccc2n1	0	-1	i	-1	1	2	/
Cc1cccc(CCNC(=O)Cn2ncc3c2-c2cc(C)ccc2OC3)c1	0	0	/	2	/	-2	/
CN1CCN(CC(=O)Nc2cc(N(C)C)nc3ccccc23)CC1	3	11	+	7	3	-1	i
O=C(O)/C=C/C(=O)Nc1ccc2nccnc2c1	1	0	+	3	-1	-5	i
CCOC(=O)c1cnn2c(N)c(C#N)cnc12	-5	0	+	-2	-4	-10	i
CC(C)CN1C(=O)[C@]2(CC(=O)N(C)C2c2ccccc2)c2cc(-n3cc(CN(C)C)nn3)ccc21 (stereo partly drawn)	0	0	/	-4	/	3	/
COc1nc(C)cc(C)c1S(=O)(=O)c1ccc(Cl)cc1	0	2	i	0	3	2	/
COc1ccc(-c2cc(C(F)(F)F)n3ncc(C(=O)NCc4ccco4)c3n2)cc1	0	-2	/	2	-4	-5	/
c1coc(CNc2nc(N3CCCCC3)nc3ccccc23)c1	-32	1	+	0	-1	-2	i
CCCS(=O)(=O)NC(=O)C1(C)CCCN(C(=O)c2ccccc2C(F)(F)F)C1 (stereo not drawn)	0	-2	i	5	-7	1	/
COC(=O)[C@]12CCCCC=C1N(CCC1=CCCCC1)C(=O)[C@H](CC(=O)NCCCCc1ccccc1)C2	1	4	i	7	/	0	/
O=C(CCSc1ccccc1)Nc1nnc(-c2cccs2)o1	0	-1	i	-4	-1	9	/
Cc1ccc2c(c1)N(CCCC(=O)N(C)Cc1ccccc1F)C(=O)CO2	-1	4	/	3	/	4	/
Cc1ccc2c(c1)c1c3n2CCN(C(=O)CN2CCN(C)CC2)C3CCC1 (stereo not drawn)	3	-2	i	2	-2	0	/
C[C@@H]1CN([C@H](C)CO)C(=O)CCCn2nncc2CO[C@H]1CN(C)C(=O)Nc1ccc2c(c1)OCCO2	0	4	/	-3	/	1	/
Cc1nn(-c2ccccc2)c(N2CCCC2)c1/C=N/NC(=O)c1ccccc1O	-2	0	+	-1	-4	-4	i
CN(Cc1ccccc1)C(=O)c1ccc(S(=O)(=O)N(C)c2ccccc2)cc1	0	1	i	-4	1	5	/
COc1cc(-c2cc(C(=O)N3CCN(c4ccccn4)CC3)c3ccccc3n2)cc(OC)c1OC	8	-1	+	2	-5	-4	i
C/C(=N\NC(=O)c1ccc(CSc2cccc3cccnc23)cc1)C1CCCCC1	5	-7	+	-7	-1	2	i
CCOc1cc(C(=O)NC(C)CCc2ccccc2)cc(OCC)c1OCC (stereo not drawn)	0	-4	i	2	-3	6	/
COc1cccc(-c2nn(-c3ccccc3)cc2C(=O)NCC(=O)O)c1	0	22*	i	8	0	2	/
Clc1ccc(/C=C/c2nc(Cl)c(-c3ccc(Cl)cc3)c(Cl)n2)cc1	0	1	+	1	1	2	i
SMILES	KLK7 zymogen act	UHRF1 MBD2 ctr	Neddylation inh	MBD2 DNA inh	Rin1-Abl PPI inh	LEDGF integ inh	Neddyl conf
CCOC(=O)[C@]12CCCC=C1N(Cc1ccccc1)C(=O)[C@H](CC(=O)NCc1ccccc1)C2	0	1	i	2	/	1	/
Cc1cc(C)n2c3c(c(C#N)c2n1)CCCC3	-1	5	+	-3	-3	-4	i
Cc1cc(C)c(OCCCCN(C)C)c(Br)c1	0	0	i	1	4	-3	/
CCOC(=O)c1nsnc1NCCSC(=N)N	-9	1	+	1	5	-2	i
COc1ccc(Cl)cc1NC(=O)CN(C)C(=O)c1cc2c(s1)CCCC2	0	-1	i	-1	1	-2	/
Cc1ccn2c(=O)c(C(=O)NCCCN3CCCC3=O)c(O)nc2c1	8	1	+	4	7	0	+
CCOC(=O)C1=C(C)N(C)C(C)=C(C(=O)OCC)C1c1ccc(Cl)cc1	0	26*	i	6	1	-1	/
NS(=O)(=O)c1cc2c(cc1Cl)NC(Cc1ccccc1)NS2(=O)=O (stereo not drawn)	-1	4	i	3	2	-3	/
O=C(CN1CCN(C(=O)c2cncn2-c2ccccc2)CC1)Nc1ccccc1Cl	0	1	i	-1	-2	2	/
COc1ccccc1C(=O)CSc1nnc(-c2ccncc2)n1-c1ccc(Cl)cc1	1	-4	/	-2	/	3	/
c1cc(-c2ccsc2)n2ccnc2c1	-1	1	/	-2	-5	-3	/
COc1cccc(NC(=O)N2CCCC2C(=O)NCc2ccc(Cl)cc2)c1 (stereo not drawn)	1	2	i	3	2	4	/
Cc1cnc(NC(=O)c2ccc(-c3nc4ccccc4s3)o2)s1	-1	3	+	-2	-2	4	i
